This is a sample that favours compounds with a hit; in the whole collection about 3.1% have one here.
PAFAH2 inh: PAFAH2 (human) inhibition | Q99487 | AID 492956 | inhibition, % at 3.39 µM | recombinant PAFAH2, FP-rhodamine activity probe, fluorescence polarization | 340,000 compounds, 0.99% hits;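 active = inhibition above the mean over all tested compounds plus 3 SD, cut at about 30% in these data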;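 note: inhibitors block probe labeling of enzyme so polarization drops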
pPAFAH FP inh: inhibitors of human plasma PAF acetylhydrolase (pPAFAH) | Q13093 | recombinant pPAFAH, FP-rhodamine probe fluorescence polarization | inhibition, % at 3.39 µM | 330,000 compounds, 1.5% hits;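 active = inhibition above the mean inhibition across the screen plus 3 SD, cut at about 25% in these data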;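 note: inhibitors block binding of the rhodamine activity-based probe so polarization drops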
Target sequence (Q13093 whole entry, looked up): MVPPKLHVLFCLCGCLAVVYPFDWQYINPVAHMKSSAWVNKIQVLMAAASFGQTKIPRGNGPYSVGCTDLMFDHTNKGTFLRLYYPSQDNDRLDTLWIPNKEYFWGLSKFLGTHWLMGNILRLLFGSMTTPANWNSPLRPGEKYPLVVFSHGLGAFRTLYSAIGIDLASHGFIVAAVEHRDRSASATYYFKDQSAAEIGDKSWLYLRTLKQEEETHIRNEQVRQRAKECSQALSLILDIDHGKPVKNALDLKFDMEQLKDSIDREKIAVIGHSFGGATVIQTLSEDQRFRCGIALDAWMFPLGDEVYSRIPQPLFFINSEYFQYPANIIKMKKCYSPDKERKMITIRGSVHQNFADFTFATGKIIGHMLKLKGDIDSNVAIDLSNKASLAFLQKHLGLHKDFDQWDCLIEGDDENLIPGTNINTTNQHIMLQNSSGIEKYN
eLon inh: inhibits E. coli Lon protease; purified E. coli Lon protease, fluorescence polarization; 360,000 compounds, 0.42% hits; inhibition, % at 7.94 µM; in the data active = inhibition above about 13%, passing the limit was not always enough
PAFAH1B3 inh: inhibitors of human PAFAH1B3 | recombinant PAFAH1B3, FP-rhodamine probe, fluorescence polarization | inhibition, % at 3.39 µM | 340,000 compounds, 0.28% hits;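 active = inhibition above the screen-wide average of all tested compounds plus 3 SD, cut at about 25% in these data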
Rin1-Abl PPI inh: blocks binding of human Rin1 to Abl. AID 588664. 360,000 compounds, 0.4% hits. inhibition, % at 7.35 µM. P00519+Q13671. TR-FRET Rin1/Abl binding, biochemical; in the data active = inhibition above about 5%, passing the limit was not always enough
PAFAH1B2 inh: PAFAH1B2 (human) inhibition; recombinant PAFAH1B2, FP-rhodamine activity probe, fluorescence polarization; inhibition, % at 3.39 µM; 340,000 compounds, 1.2% hits; AID 492953;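 active = inhibition above the mean of all tested compounds plus 3 SD, cut at about 24% in these data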
PAFAH2 FP conf: PAFAH2 (human) inhibition, confirmed | shares compounds with PAFAH2 inh | recombinant PAFAH2, FP-rhodamine activity probe, fluorescence polarization | inhibition, % at 3.39 µM | 2,300 compounds, 65% hits | AID 493030;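 active = mean inhibition over three repeats above a set limit taken from the earlier primary screen, cut at about 30% in these data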;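 note: inhibitor blocks binding of rhodamine activity probe so polarization falls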
Hits are given with their value; - = inactive; . = not tested or not shown.

SMILES	PAFAH2 inh	pPAFAH FP inh	eLon inh	PAFAH1B3 inh	Rin1-Abl PPI inh	PAFAH1B2 inh	PAFAH2 FP conf
Cc1ccc(S(=O)(=O)N2CCCCC2)cc1NC(=O)COC(=O)c1ccc(=O)[nH]c1	55.9	-	-	-	-	-	52.4
COc1ccc(C/C(N)=N/OC(=O)c2cccs2)cc1	47	-	-	-	-	-	38
COc1ccc(CCNC(=O)COC(=O)COc2ccc(Cl)cc2)cc1OC	-	-	-	-	-	-	.
COc1ccc(C)cc1NC(=O)C(c1ccccc1)N1CCNC(=O)C1 (configuration not stated)	-	-	-	-	-	-	.
O=C(Nc1ccc(O)cc1C(=O)O)c1ccc2c(c1)C(=O)N(Cc1ccco1)C2=O	-	-	-	-	-	-	.
CCCC1(c2ccccc2)NC(=O)N(CC(=O)Nc2cc(OC)cc(OC)c2)C1=O (configuration not stated)	-	-	-	-	-	-	.
CC(CCC(=O)NN)C1CCC2C3CCC4CC(O)CCC4(C)C3CCC12C (configuration not stated)	-	.	-	-	-	-	.
C/C(=N\NC(=O)c1nc2ccccn2c1C)c1cc2ccccc2o1	-	-	-	-	-	-	.
CCC(CC)C(=O)OCC(=O)NC12CC3CC(CC(C3)C1)C2	64	-	-	-	-	-	43
O=C(COC(=O)c1ccc2ncsc2c1)NCc1ccc(Cl)cc1	39	-	-	-	-	-	-
O=C(CN1C(=O)NC2(CCCCC2)C1=O)N1CCN(S(=O)(=O)c2ccc(F)c(F)c2F)CC1	-	.	-	-	-	-	.
O=C(COC(=O)c1ccc(F)c(S(=O)(=O)N2CCOCC2)c1)NCCc1ccc(F)cc1	30	-	-	-	-	-	-
Cc1cc(NC(=O)c2cnn3c(C(F)(F)F)cc(-c4ccccc4)nc23)no1	29.6	-	-	-	-	-	-
Cc1cc(C(=O)COC(=O)c2ccc(O)cc2)c(C)n1-c1ccccc1F	39	-	-	-	-	-	-
CCOc1cc(C(=O)OCC(=O)NC(C)c2ccccc2)ccc1OCC(=O)N1CCOCC1 (configuration not stated)	92	-	-	-	-	-	71
COc1ccc(N2CCC(CNC(=O)Nc3cccc(OC)c3)C2)cc1 (configuration not stated)	-	-	-	-	-	-	.
CC1CC(OC(=O)C2CCN(S(=O)(=O)c3ccc(F)cc3)CC2)C(=O)O1 (configuration not stated)	-	.	-	-	-	-	.
O=C(COC(=O)c1ccco1)NCc1cccs1	34	-	-	-	-	-	-
Cc1ccc(NC(=O)COC(=O)c2ccc(OC(F)F)cc2)cc1S(=O)(=O)N1CCCCC1	51	.	-	-	-	-	42
Cc1ccc(C(=O)OCC(=O)Nc2ncc(C(F)(F)F)cc2Cl)cc1NC(=O)c1ccco1	36	-	-	-	-	-	-
Cc1cccc(C(=O)O/N=C(\N)CS(=O)(=O)c2ccccc2)c1	43.9	-	-	-	-	-	36.4
Cc1ccc(C(=O)c2ccccc2C(=O)OCC(=O)NCCc2ccc(Cl)cc2Cl)cc1	46	-	-	-	-	-	49
CC(=O)c1ccc(S(=O)(=O)N2CCN(C(=O)c3ccc(-n4nc(C)c(Cl)c4C)cc3)CC2)cc1	50	-	-	-	-	-	43
O=C(COc1coc(CN2CCN(c3ccccc3)CC2)cc1=O)NC1CCCCC1	-	-	-	-	-	-	.
COc1c(-c2ccccc2)oc2c(ccc3occc32)c1=O	-	-	-	-	-	-	.
SMILES	PAFAH2 inh	pPAFAH FP inh	eLon inh	PAFAH1B3 inh	Rin1-Abl PPI inh	PAFAH1B2 inh	PAFAH2 FP conf
COc1cc(/C=C(/NC(=O)c2ccccc2)C(=O)N2CCOCC2)c([N+](=O)[O-])cc1OC	-	-	-	-	-	-	.
COCCCN(C(=O)CSCc1c(C)noc1C)c1c(N)n(Cc2ccccc2)c(=O)[nH]c1=O	-	-	-	-	-	-	.
Cc1cc(NC(=O)c2cnn3c(C(F)F)cc(-c4ccccc4)nc23)no1	-	-	-	-	-	-	.
CC(C)(c1ccc(O)cc1)c1ccc(O)c(C(=O)O)c1	.	.	-	.	-	.	.
Oc1ccccc1/C=N/NC(=S)NC1CC2C=CC1C2 (configuration not stated)	57	-	-	-	-	-	-
COc1ccc(C(=O)OCC(=O)Nc2ccc3c(c2)OCO3)cc1S(=O)(=O)N1CCOCC1	81.6	.	-	-	-	-	82.2
Cc1c(C)c2c(OCC(=O)NCC(C)C)cc3c(c2oc1=O)CCC(C)(C)O3	71.8	.	-	-	-	-	51.7
CCN(CC)S(=O)(=O)c1ccc2c(c1)nc(CCC(=O)OCC(=O)Nc1c(F)cccc1F)n2C	49	-	-	-	-	-	46
Cc1ccc(-c2nnc(COC(=O)c3ccco3)o2)cc1	-	-	-	-	-	-	.
Cc1cccc(NC(=O)c2cccc(NS(=O)(=O)c3ccc(Cl)cc3)c2)c1	-	-	-	-	-	-	.
Cc1cc(C)cc(NC(=O)CSc2nc3c(c(=O)[nH]2)CN(Cc2ccc(F)cc2)CC3)c1	31	-	-	-	-	-	-
Cn1cnnc1SCC(=O)Nc1sc2c(c1C(N)=O)CCC2	38	34	-	-	-	-	-
Cc1ccc(-c2nnc(COC(=O)c3cccs3)o2)cc1	54	-	-	-	-	-	38
O=C(/C=C/c1ccco1)OCc1nnc(-c2ccccc2)o1	68	-	-	-	-	-	55
COc1ccc(SCC(O)Cn2c3ccccc3c3ccccc32)c(OC)c1 (configuration not stated)	.	.	-	.	.	.	.
CC(C)CCNC(=O)c1ccc2nc[nH]c2c1	-	-	-	-	-	-	.
CCN(CC)C(=O)[C@H]1C[C@H](CC(=O)NCc2ccc(OC)c(OC)c2)C(=O)N2CCc3c([nH]c4cc(CCC(=O)N(C)C)ccc34)[C@]12C	-	-	-	-	-	-	.
Cc1ccc([C@H]2C[C@@H](O)[C@H](n3cc(-c4ccc(F)cc4)nn3)CN2C(=O)C2CCCCC2)cc1	.	.	-	.	-	.	.
CC(C)Oc1ccc(OCCSc2nc3ccccc3n2CC(=O)O)cc1	-	-	-	-	-	-	.
O=C(COC(=O)c1ccc(O)cc1)Nc1cc(S(=O)(=O)N2CCCCCC2)ccc1Cl	.	.	-	.	-	.	.
O=C(NC1CCCC1)C(c1ccccn1)N(Cc1ccc(F)cc1)C(=O)c1csnn1 (configuration not stated)	-	-	-	-	-	-	.
CC(C)CC(NC(=O)C(NC(=O)C1CCC(=O)N1C(=O)OCc1ccccc1)C(C)C)C(=O)N1CCCC1C(N)=O (configuration not stated)	40	-	-	-	-	-	41
O=C(NCc1nnnn1-c1ccc(Cl)cc1)c1ccc(Br)o1	-	-	-	-	-	-	.

Compound activity (PubChem BioAssay)
